Laboratory results: the OligoGym collection

Target: CHEK1
Experiment: pooled miR-30 sensor sort-seq; sequence = guide strand
Conditions: shRNA
Also: reference of the scale not given here.

Row | Sequence | sensor-assay potency score (higher = more potent)
1 | TAACCTGATTCATACAACTTTT | -1.09
2 | TAAAGTACCACACATCTTGTTC | -0.726
3 | TTTGTTGTACCATCTATCTTTT | -0.765
4 | TTTGGTAAAGAATCGTGTCATT | -0.878
5 | TTCCACAGGACCAAACATCAAC | -1.04
6 | TTCTGGTTTAATATCCCTGTGA | -0.58
7 | TTTTCTGGTTTAATATCCCTGT | 0.0757
8 | TGTCTCTTGAACTCCAATCCAT | -0.483
9 | TTAATCTTCAGGAAGTGTCTCT | 0.552
10 | TAACTGACTATTCAAAAGCATA | -1.68
11 | TTTCCAGTCAGAATACTCCTGA | -0.0829
12 | TGATATAGTAACCTGATTCATA | -0.794
13 | TTTGTCTGCATCCAATTTGGTA | -0.969
14 | TTGTTGATATAGTAACCTGATT | -1.22
15 | TTTTCTTCACTAGAAGCACTGT | 0.254
16 | TTCTTCACTAGAAGCACTGTTT | 0.0317
17 | TTCAGGAACTACTATTTGCAGT | -0.581
18 | TATCCCATAAGGAAAGACCTGT | -0.371

Target: CHI3L1
Experiment: as above
Conditions: shRNA

Row | Sequence | sensor-assay potency score (higher = more potent)
19 | TGAATCTGTCAGGACTTGCATC | -0.763
20 | TTTGACGCTTTCCTGGTCGTCG | -0.339
21 | TTTGTCTCTCCGTCCAGGGTAG | -0.776
22 | TTCATTTCCTTGATTAGGGTGG | 0.13
23 | AAATCGTAGGTCATGATGCTAA | -0.871
24 | TTGCATCCTCCTGACCTCGGAA | -0.718
25 | TTCCTTTATAAATTCGGCCTTC | -0.526
26 | TATATTGGCAAAGCTGTAGATG | -1.02
27 | TAGAGCGTCACATCATTCCACT | -0.926
28 | TTGTATGCAGAGCAGCACTGGA | -1.21
29 | TTTGTATGCAGAGCAGCACTGG | -1.09
30 | TAGTCAGTGTTGCTGAATCTGT | -1.28
31 | TTGAGCATGCCGTAGAGCGTCA | -0.951
32 | TTGGCAATGTCATAGCTGCTGT | -0.359
33 | TTTCCTGGTCGTCGTATCCTAC | -0.76
34 | TAGCAGACCAGTTTGTATGCAG | 0.269
35 | TTGAGTGTGTTGAGCATGCCGT | -0.388
36 | ATAATTAGTATGGTCACTGTGT | -0.0223
37 | TATCTTGGCAATGTCATAGCTG | 0.682
38 | TCTGTCAGGACTTGCATCCTCC | -0.579
39 | TTGCTTTTGACGCTTTCCTGGT | -0.698
40 | ATCTTGGCAATGTCATAGCTGC | -1.04
